Here are results for 43 compounds from ChEMBL document CHEMBL3988442, “University of Dundee, Small-Polar-MMV Screening Library” (2021).

In all, about 48,000 compounds went through this assay and about 13,000 (27%) showed an effect of 50% or more. Some of the results follow.

In the experiment the test system is Wolbachia pipientis. The experiment in a line: Anti-Wolbachia Cell-Based Screen. The format is functional. More on the design: scale not given: in the data most compounds retested in dose-response had high values. The following applies: 5 µM.
On to `Cl.O=C(C1CC1)N1CCOC2(CCNCC2)C1`, for which the “Percent Effect” value is reported as 99.53%.

Consider `COCCN1CCO[C@@H]2CN(S(=O)(=O)c3cccnc3)C[C@@H]2C1.O=C(O)C(F)(F)F.O=C(O)C(F)(F)F`, for which the “Percent Effect” value stood at 120.4%.

`O=C1[C@@H]2CCN(C3CCC3)C[C@@H]2OCCN1Cc1ccncc1`: the “Percent Effect” value is -0.008003%. To `O=C(O)C(F)(F)F.O=C(O)C(F)(F)F.O=C1CC2(CCN(Cc3ccncc3)C2)CN1c1cccc(F)c1` (stereo not drawn) belongs 10.56%. With `Cc1cc(N2CCCN3CCC[C@H]3C2)n2nc(C)c(C)c2n1`, the “Percent Effect” value is listed as 20.9%. On to `O=C(NCC1CC1)[C@H]1C[C@@H]2[C@@H](C1)OCCN2Cc1cccnc1.O=C(O)C(F)(F)F.O=C(O)C(F)(F)F`, for which the “Percent Effect” value is reported as 13.71%.

As for `Cc1nc(CN2CCN3C[C@H](Oc4cncnc4)C[C@H]3C2)cs1.O=C(O)C(F)(F)F.O=C(O)C(F)(F)F`, the “Percent Effect” value stood at 123.6%.

Take `CN1C(=O)C2(CCN(Cc3nccn3C)CC2)c2ccccc21.O=C(O)C(F)(F)F`: the “Percent Effect” value was determined as -27.57%.

As to `CCS(=O)(=O)c1nnc([C@@H](N)Cc2ccccc2)o1`, the “Percent Effect” value came to 144%.

With `CCCN1CCN(C(=O)Cc2cccnc2)[C@H]2CS(=O)(=O)C[C@H]21`, the “Percent Effect” value stood at 0.3719%. The result for `O=C(O)C(F)(F)F.O=C(O)C(F)(F)F.c1cnc(N2CCO[C@H]3CN(CC4CCOCC4)C[C@H]32)nc1` reads 110.6%. For `CN1C(Cn2cccn2)C[C@@H]2CN(Cc3cccnc3)CC[C@@H]21.O=C(O)C(F)(F)F.O=C(O)C(F)(F)F.O=C(O)C(F)(F)F.O=C(O)C(F)(F)F` (stereo partly drawn), the “Percent Effect” value came out at 103.4%. Turning to `Cc1cccnc1CC(C)N(C)Cc1cccs1` (stereo not drawn), the “Percent Effect” value worked out at -8.458%. In the case of `CN1C(Cn2cccn2)C[C@@H]2CN(Cc3ccccn3)CC[C@@H]21.O=C(O)C(F)(F)F.O=C(O)C(F)(F)F.O=C(O)C(F)(F)F.O=C(O)C(F)(F)F` (stereo partly drawn), the “Percent Effect” value stood at 100.1%. In the case of `CCCN1CCN(C(=O)Cc2nc(-c3ccco3)oc2C)CC1`, the “Percent Effect” value is on record as 1.326%. For `Cc1[nH]c2c(C)cccc2c1CC(=O)N(C)CCN(C)C.O=C(O)CC(O)(CC(=O)O)C(=O)O`, the “Percent Effect” value was 103%. In the case of `CCN1CCN(c2ccc(C(=O)NCCOC)cc2F)CC1`, the “Percent Effect” value is -17.47%.

Consider `O=C1[C@@H]2CCN(CC3CC3)C[C@@H]2OCCN1c1cccnc1`, for which the “Percent Effect” value came to -19.89%.

As for `O=C(NC1CC(F)(F)C1)[C@]12COC[C@H]1CN(Cc1cccnc1)C2.O=C(O)C(F)(F)F.O=C(O)C(F)(F)F`, the “Percent Effect” value is given as 1.025%. For `CN1CCCC(Cc2cncc(Br)c2)CC1` (stereo not drawn), the “Percent Effect” value was -8.172%.

For `Cc1cccc(CN2CCN3C[C@H](Oc4cncnc4)C[C@H]3C2)n1.O=C(O)C(F)(F)F.O=C(O)C(F)(F)F`, the “Percent Effect” value is reported as 126.4%. The result for `O=C(O)C(F)(F)F.O=C(O)C(F)(F)F.c1cnc(N2CCO[C@H]3CN(CC4CC4)C[C@H]32)nc1` reads 92.7%; that for `COCc1cncc2c1CCN(Cc1ccccn1)C2.O=C(O)C(F)(F)F.O=C(O)C(F)(F)F.O=C(O)C(F)(F)F`, 9.224%; that for `O=C1OCCC1N1CCN(C(=O)Cc2c[nH]c3ccccc23)CC1` (stereo not drawn), 5.817%. The result for `CO[C@H]1CCN(S(=O)(=O)N(C)C)[C@@H]2CN(Cc3cccnc3)C[C@H]12.O=C(O)C(F)(F)F.O=C(O)C(F)(F)F` reads 0.8682%; that for `CNC(=O)c1ccc2c(c1)C1(CCN(CC(C)C)CC1)C(=O)N2.O=C(O)C(F)(F)F`, -7.062%; that for `CN1CCO[C@@H]2CN(S(=O)(=O)c3cccnc3)C[C@@H]2C1.O=C(O)C(F)(F)F.O=C(O)C(F)(F)F`, 131.4%. Consider `CNCc1cn(C[C@H]2C[C@@H]3CCN2C[C@@H]3C(=O)NC2CCCCC2)nn1`, for which the “Percent Effect” value is on record as -0.1027%. Turning to `COc1cccc([C@@H]2CCN(Cc3ccc4ccccc4n3)C[C@H]2O)c1`, the “Percent Effect” value is -2.697%. Turning to `COc1ncc(CN2CCC3(CCCN(CC4CCC4)C3)C2)cn1` (stereo not drawn), the “Percent Effect” value was found to be 83.26%. As for `CCc1cnc(N2CC3(CCN(Cc4ccsc4)C3)C2)nc1.O=C(O)C(F)(F)F`, the “Percent Effect” value is given as 18.1%.

With `Cc1ncc(CN2CCC3(CCCN(CC4CCC4)C3)C2)cn1` (stereo not drawn), the “Percent Effect” value is reported as 97.43%.

Consider `COCCN1CCC2(CCCN(c3ncc(F)cn3)C2)C1` (stereo not drawn), for which the “Percent Effect” value came out at 7.957%. `CCc1ncc(CN2C[C@H]3CC[C@@H]2CN(C(=O)C2CCC2)C3)cn1`: the “Percent Effect” value is reported as -5.818%.

Regarding `c1cncc(CN2CCC3(CCCN(c4nncs4)C3)C2)c1` (stereo not drawn), the “Percent Effect” value is on record as 3.767%. On to `O=C(O)C(F)(F)F.c1cnc(N2CCCC3(CCN(CC4CCC4)C3)C2)nc1` (stereo not drawn), for which the “Percent Effect” value is listed as -2.816%. The result for `Fc1cnc(N2CC3(CCN(CC4CC4)C3)C2)nc1.O=C(O)C(F)(F)F` reads 6.625%.

Consider `CCc1ncc(CN2CCC3(CCCN(CC4CCC4)C3)C2)cn1` (stereo not drawn), for which the “Percent Effect” value is 67.34%. With `Cc1c(CN2CCCC(C(=O)c3ccccc3)C2)cc(C#N)n1C` (stereo not drawn), the “Percent Effect” value is -33.94%. For the compound `CCn1ncc(CN2CCCC(C(=O)c3ccc(Cl)cc3)C2)c1C` (stereo not drawn), the “Percent Effect” value was -8.229%.

On to `CCNC(=O)[C@H]1CN(Cc2ccccc2)C[C@@H]1C(=O)c1ccccc1`, for which the “Percent Effect” value came to 155%. The result for `CC(C)CNC(=O)[C@H]1C[C@@H]2CN(Cc3cccnc3)C[C@H]1O2.O=C(O)C(F)(F)F.O=C(O)C(F)(F)F` reads 1.995%; that for `O=C(O)C(F)(F)F.O=C1[C@H]2CN(Cc3ccccc3)C[C@H]2CN1c1cncnc1`, 5.118%.
